GLP1R cytotox: cytotoxicity in counter-screen for GLP-1R inverse agonists; 410,000 compounds, 0.13% hits; Potency, µM (doses to about 38.3 µM), for inactives: at the top dose activity change, negative = inhibition, usual class: inhibitors; HEK293 cAMP-luciferase reporter cells, luminescence, 24 h;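 also: loss of luciferase light is scored as toxicity; % is scaled to controls: 0 for no effect and ±100 for the full control effect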
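1536-well qHTS counterscreen of the MLSMR; 200 cells/uL, 12 h pre-incubation, 23 nL cpd, 24 h at 37 deg C 5% CO2, luciferase detection reagent, 12 min RT, luminescence. Inhibition = undesired.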
BRCA1 expr up: BRCA1 expression activation; MCF7-BRCA1-FFLuc reporter, luminescence, 48 h; response scale: scaled: vehicle 0%, 10 µM genistein 100%; Potency, µM (series often up to 46.1 µM), inactives show at the highest dose activation, actives largely listed as activators; 380,000 compounds, 1.1% hits; AID 624202; also: nearly all actives have a fitted effect of over 80% in size
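48 h compound treatment of MCF7-BRCA1-FFLuc cells (phenol-red free MEM, 37 °C), then 15 min with luciferase substrate and luminescence imaging.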
GLP1R ag: GLP-1 receptor (human) agonism. P43220. HEK293 GLP-1R CRE-luciferase, luminescence, 4-6 h; cells express a hypersensitive GLP-1R form. Potency, µM (top dose mostly 45.6 µM), without a hit: at the top dose activation, hits mostly activators. 380,000 compounds, 0.007% hits. AID 624172; also: % of control where 0% means no effect
Target sequence (P43220 whole entry, looked up): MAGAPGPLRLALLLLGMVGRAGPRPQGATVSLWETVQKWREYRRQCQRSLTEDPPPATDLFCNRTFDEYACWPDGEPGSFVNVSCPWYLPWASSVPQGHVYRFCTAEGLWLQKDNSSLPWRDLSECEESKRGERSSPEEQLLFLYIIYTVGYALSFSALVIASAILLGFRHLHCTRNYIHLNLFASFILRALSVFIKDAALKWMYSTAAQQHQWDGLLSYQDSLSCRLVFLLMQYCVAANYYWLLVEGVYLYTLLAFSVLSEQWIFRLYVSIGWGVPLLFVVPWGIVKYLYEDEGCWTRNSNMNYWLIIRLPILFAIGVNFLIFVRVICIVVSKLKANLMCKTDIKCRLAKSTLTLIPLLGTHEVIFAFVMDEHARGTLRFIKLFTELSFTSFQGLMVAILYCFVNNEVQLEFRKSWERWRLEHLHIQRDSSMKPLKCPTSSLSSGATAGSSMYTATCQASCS
GLP-1R inv ag: inverse agonists of human GLP-1 receptor; P43220; HEK293 GLP-1R CRE-luciferase, luminescence, 24 h; GLP-1R form is constitutively active; Potency, µM (top dose mostly 38.3 µM), for inactives: at the top dose activity change, negative = inhibition, hits mostly inhibitors; 410,000 compounds, 1.6% hits; also: % is scaled to controls: 0 for no effect and ±100 for the full control effect; nearly all actives have a fitted effect of over 55% in size
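Cells are plated, allowed 12 hours at 37 deg C, then treated with compounds for 24 hr before luciferase detection reagent is added and luminescence is read after 12 min at room temperature. The HEK293 line carries constitutively active GLP-1R with a cAMP-responsive reporter.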
Active calls of the source: *. Most compounds without a hit are left out; they make up all but 2.6% or so of the library. Calls follow the shape of the dose curve; as a rule, active = well fitted curve in the direction sought with a large enough effect; inconclusive = small, poorly fitted or top-dose-only effect, or another doubt; inactive = no such curve, though single readings can be large; an effect the other way counts as inactive or inconclusive. Potency is read from the fitted curve at half-maximal effect.

What do the screens show for `CCCN1C(=O)c2ccccc2NC1c1ccc(OC)c(CSc2ccccn2)c1` (centres undefined)?
GLP1R cytotox: 5%; BRCA1 expr up: 0%; GLP1R ag: 17%; GLP-1R inv ag: 13µM*

How did O=C(NC1CCCC1)C1C(c2ccc(C(F)(F)F)cc2)=Nc2ccccc2N1C(=O)c1cc2ccccc2[nH]1 (centres undefined) do in these assays?
GLP1R cytotox: -12%; GLP-1R inv ag: inconclusive

How did COC(=O)C[C@H]1C=C[C@H](NC(=O)Nc2ccccc2F)[C@@H](CO)O1 do in these assays?
GLP1R cytotox: -19%; GLP-1R inv ag: 16%

What do the screens show for `Cn1ncc2c(O/N=C(\N)c3ccc(C(C)(C)C)cc3)ncnc21`?
GLP1R cytotox: 10µM*; BRCA1 expr up: -2%; GLP1R ag: -2%; GLP-1R inv ag: inconclusive

How did O=S(=O)(c1ccc(Cl)c(NC(=S)Nc2ccccc2N2CCOCC2)c1)N1CCOCC1 do in these assays?
GLP1R cytotox: 19%; BRCA1 expr up: -22%; GLP1R ag: 4%; GLP-1R inv ag: 10%

Results for CN(c1ccccc1)S(=O)(=O)c1cccc(C(=O)NCCc2c[nH]c3ccccc23)c1 ?
GLP1R cytotox: -14%; BRCA1 expr up: -46%; GLP1R ag: -1%; GLP-1R inv ag: 8.9µM*

What do the screens show for `Clc1ccc(CSc2ccc(-c3ccco3)nn2)cc1`?
GLP1R cytotox: 10%; BRCA1 expr up: 13µM*; GLP1R ag: 6%; GLP-1R inv ag: 14%

Results for Cc1ccc(C)c(OCc2cc(C(=O)N3C[C@@H](C)O[C@@H](C)C3)no2)c1 ?
GLP1R cytotox: 15%; BRCA1 expr up: 4.5µM*; GLP1R ag: 5%; GLP-1R inv ag: inconclusive

Results for COc1cc(OC)c(NC(=O)CSc2nc3ccncc3[nH]2)cc1Cl ?
GLP1R cytotox: -4%; GLP-1R inv ag: 0%

Results for Cc1cccc(C(C)C)c1NC(=O)c1cc2ccccc2o1 ?
GLP1R cytotox: 2%; BRCA1 expr up: -18%; GLP1R ag: -4%; GLP-1R inv ag: inconclusive

Results for O=C(c1cc(COc2ccc(F)cc2F)on1)N1CC2C[C@@H]3CC1C[C@H](C2)C3 ?
GLP1R cytotox: 11%; BRCA1 expr up: 91%; GLP1R ag: 7%; GLP-1R inv ag: inconclusive

How did Cc1cccc(NC(=O)COc2ccccc2C(=O)Nc2ccccc2)c1 do in these assays?
BRCA1 expr up: 0%

What do the screens show for `Cc1ccc(C(c2cccc(Br)c2)c2c(C)[nH]c3ccccc23)s1` (centres undefined)?
GLP1R cytotox: 0%; GLP-1R inv ag: 10µM*

How did Cc1ccc(S(=O)(=O)NC(=O)C2(C)CCN2C(=O)Cc2ccc(Cl)cc2Cl)cc1 (centres undefined) do in these assays?
GLP1R cytotox: -3%; BRCA1 expr up: -4%; GLP1R ag: -1%; GLP-1R inv ag: inconclusive

What do the screens show for `CCCn1nc(NC(=O)c2ccco2)c2cc3cc(C)ccc3nc21`?
GLP1R cytotox: 148%; BRCA1 expr up: 40%; GLP1R ag: 3%; GLP-1R inv ag: 3%

Results for COc1ccc(C(=O)NNc2ncnc3c2cnn3-c2ccc(C)cc2C)cc1 ?
GLP1R cytotox: 8%; GLP-1R inv ag: -12%

Results for O=C(O)c1ccc(OCc2ccc(C(=O)O)o2)cc1 ?
GLP1R cytotox: -14%; BRCA1 expr up: inconclusive; GLP1R ag: 6%; GLP-1R inv ag: 20%

Results for CCN(CC)CCN(Cc1cc2cc(C)c(C)cc2[nH]c1=O)C(=S)NCc1ccco1 ?
GLP1R cytotox: inconclusive; BRCA1 expr up: -1%; GLP1R ag: 13%; GLP-1R inv ag: 10µM*

Results for C=CCc1cc(C=O)cc(OCC)c1OCc1ccc(Cl)cc1 ?
GLP1R cytotox: -6%; BRCA1 expr up: -18%; GLP1R ag: -4%; GLP-1R inv ag: inconclusive

Results for COc1ccc(-c2oc(NC(=O)CSc3ncn[nH]3)c(C#N)c2-c2ccc(OC)cc2)cc1 ?
GLP1R cytotox: -20%; BRCA1 expr up: -67%; GLP1R ag: -3%; GLP-1R inv ag: -13%

How did Cc1ccc(CSc2ncnc3c2cnn3-c2ccccc2)cc1 do in these assays?
GLP1R cytotox: 71%; BRCA1 expr up: 58%; GLP1R ag: -14%; GLP-1R inv ag: 1%

What do the screens show for `CC1=C(C(=O)N(C)C)CC(CC(=O)NC(c2ccccc2)c2ccccc2)C(=O)N1CCC1=CCCCC1` (centres undefined)?
GLP1R cytotox: -13%; BRCA1 expr up: -21%; GLP1R ag: 6%; GLP-1R inv ag: inconclusive

Results for CN(C)c1ccc(CCc2ccnc3ccccc23)cc1 ?
BRCA1 expr up: 9%

What do the screens show for `O=S1(=O)CC(N2CC=CC2)CN1Cc1cn(Cc2cccc(C(F)(F)F)c2)nn1` (centres undefined)?
GLP1R cytotox: 1%; BRCA1 expr up: 0%; GLP1R ag: 5%; GLP-1R inv ag: 6%

What do the screens show for `COCc1cc(CN2CCCC2)c(O)c2ncccc12`?
GLP1R cytotox: inconclusive; BRCA1 expr up: -101%; GLP1R ag: -2%; GLP-1R inv ag: 0%

Results for COc1ccc(NC(=O)CN2C(=O)C(c3ccc(C)cc3)=NC23CCCCCC3)cc1Cl ?
GLP1R cytotox: -7%; GLP-1R inv ag: 11µM*

What do the screens show for `CC1CC(C)(C)CC2(C1)NC(=S)N(c1ccccc1)N2` (centres undefined)?
GLP1R cytotox: -18%; BRCA1 expr up: -38%; GLP1R ag: 0%; GLP-1R inv ag: 3.5µM*

What do the screens show for `CCCOc1ccc(NC(=O)CC2C(=O)N(CC)C(=S)N2Cc2cccs2)cc1` (centres undefined)?
GLP1R cytotox: -28%; BRCA1 expr up: -23%; GLP1R ag: 0%; GLP-1R inv ag: 10µM*

Results for CCCCCOc1ccc(Br)cc1CSC(=N)N ?
GLP1R cytotox: 10µM*; BRCA1 expr up: -88%; GLP1R ag: -5%; GLP-1R inv ag: inconclusive

What do the screens show for `C/C(CC(=O)Nc1ccc(Cl)c(Cl)c1)=N\NC(N)=S`?
GLP1R cytotox: inconclusive; BRCA1 expr up: -36%; GLP1R ag: -6%; GLP-1R inv ag: 11µM*

What do the screens show for `CC(C)(C)c1ccc(-c2nnc(SCCC#N)n2C2CCCC2)cc1`?
GLP1R cytotox: -16%; BRCA1 expr up: -60%; GLP1R ag: 3%; GLP-1R inv ag: 10µM*

Screening results: PubChem BioAssay, National Center for Advancing Translational Sciences (NCATS)
